Assay results published in the supplement of paper PMC7411054.

Key:
Experiment in all cases: phenotypically active (imaging signature differs from DMSO and reproducible) at any of 0.3-9 uM (binary (1 = active, 0 = inactive)); higher = active
Details in all cases: treatment time: 24 h
[1] = system: A549-ACTB-RAB5A
Outline: (§1)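 Phenotypic activity depended on meeting both a deviation and a reproducibility criterion. The fifteen gene-edited A549, HepG2 and WPMY1 reporter lines were treated at 0.3, 1, 3 or 9 µM for 24 h, four wells each, then imaged live with features normalised to solvent control wells. Deviation required ≥3 of 4 wells past the 95th percentile of control Euclidean distances, and reproducibility a median replicate Pearson correlation above the 95th percentile of non-replicates.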

[2] = system: A549-CANX-COX4
Outline: as §1

[3] = system: A549-GM130-SQSTM1
Outline: as §1

[4] = system: A549-TP53BP1-CLTA
Outline: as §1

[5] = system: A549-TUBA1B-RELA
Outline: as §1

[6] = system: HepG2-ACTB-RAB5A
Outline: as §1

[7] = system: HepG2-CANX-COX4
Outline: as §1

[8] = system: HepG2-GM130-SQSTM1
Outline: as §1

[9] = system: HepG2-TP53BP1-CLTA
Outline: as §1

[10] = system: HepG2-TUBA1B-RELA
Outline: as §1

[11] = system: WPMY1-ACTB-RAB5A
Outline: as §1

[12] = system: WPMY1-CANX-COX4
Outline: as §1

[13] = system: WPMY1-GM130-SQSTM1
Outline: as §1

[14] = system: WPMY1-TP53BP1-CLTA
Outline: as §1

[15] = system: WPMY1-TUBA1B-RELA
Outline: as §1

Measured: phenotypically active

NC(=O)c1cccc(-c2cccc(OC(=O)NC3CCCCC3)c2)c1
inactive: [1] 0 | [2] 0 | [3] 0 | [4] 0 | [5] 0 | [6] 0 | [7] 0 | [8] 0 | [9] 0 | [10] 0 | [11] 0 | [12] 0 | [13] 0 | [14] 0 | [15] 0

C[C@H]1[C@H](C)CC[C@]2(C(=O)O[C@@H]3O[C@H](CO[C@@H]4O[C@H](CO)[C@@H](O[C@@H]5O[C@@H](C)[C@H](O)[C@@H](O)[C@H]5O)[C@H](O)[C@H]4O)[C@@H](O)[C@H](O)[C@H]3O)CC[C@]3(C)C(=CC[C@@H]4[C@@]5(C)C[C@@H](O)[C@H](O)[C@@](C)(CO)[C@@H]5CC[C@]43C)[C@H]12 [Asiaticoside]
inactive: [1] 0 | [2] 0 | [3] 0 | [4] 0 | [5] 0 | [6] 0 | [7] 0 | [8] 0 | [9] 0 | [10] 0 | [11] 0 | [12] 0 | [13] 0 | [14] 0 | [15] 0

C#C[C@]1(OC(C)=O)CC[C@H]2[C@@H]3CCC4=CC(=NO)CC[C@@H]4[C@H]3CC[C@@]21CC [norgestimate]
inactive: [1] 0 | [2] 0 | [3] 0 | [4] 0 | [5] 0 | [6] 0 | [7] 0 | [8] 0 | [9] 0 | [10] 0 | [11] 0 | [12] 0 | [13] 0 | [14] 0 | [15] 0

CCN(CC)CCNC(=O)c1cc(Cl)c(N)cc1OC [metoclopramide]
inactive: [1] 0 | [2] 0 | [3] 0 | [4] 0 | [5] 0 | [6] 0 | [7] 0 | [8] 0 | [9] 0 | [10] 0 | [11] 0 | [12] 0 | [13] 0 | [14] 0 | [15] 0

COc1ccc(C2=N[C@H](c3ccc(Cl)cc3)[C@H](c3ccc(Cl)cc3)N2C(=O)N2CCNC(=O)C2)c(OC(C)C)c1 [Nutlin-3]
inactive: [1] 0 | [2] 0 | [3] 0 | [4] 0 | [5] 0 | [6] 0 | [7] 0 | [8] 0 | [9] 0 | [10] 0 | [11] 0 | [12] 0 | [13] 0 | [14] 0 | [15] 0

CC(C)c1ccc(NC(=O)Cn2cnc3c2c(=O)n(C)c(=O)n3C)cc1
inactive: [1] 0 | [2] 0 | [3] 0 | [4] 0 | [5] 0 | [6] 0 | [7] 0 | [8] 0 | [9] 0 | [10] 0 | [11] 0 | [12] 0 | [13] 0 | [14] 0 | [15] 0

CCOC(=O)C(C)(C)Oc1ccc(Cl)cc1 [Clofibrate]
inactive: [1] 0 | [2] 0 | [3] 0 | [4] 0 | [5] 0 | [6] 0 | [7] 0 | [8] 0 | [9] 0 | [10] 0 | [11] 0 | [12] 0 | [13] 0 | [14] 0 | [15] 0

O=C(O)[C@]1(O)C[C@H](O)[C@@H](O)[C@@H](O)C1 [Quinic acid]
inactive: [1] 0 | [2] 0 | [3] 0 | [4] 0 | [5] 0 | [6] 0 | [7] 0 | [8] 0 | [9] 0 | [10] 0 | [11] 0 | [12] 0 | [13] 0 | [14] 0 | [15] 0

COc1ccc([C@@H]2CC(=O)c3c(O)cc(O[C@@H]4O[C@H](CO[C@@H]5O[C@@H](C)[C@H](O)[C@@H](O)[C@H]5O)[C@@H](O)[C@H](O)[C@H]4O)cc3O2)cc1O [Hesperidin]
inactive: [1] 0 | [2] 0 | [3] 0 | [4] 0 | [5] 0 | [6] 0 | [7] 0 | [8] 0 | [9] 0 | [10] 0 | [11] 0 | [12] 0 | [13] 0 | [14] 0 | [15] 0

C[C@H](Cc1cc2c(c(C(N)=O)c1)N(CCCO)CC2)NCCOc1ccccc1OCC(F)(F)F [silodosin]
inactive: [1] 0 | [2] 0 | [3] 0 | [4] 0 | [5] 0 | [6] 0 | [7] 0 | [8] 0 | [9] 0 | [10] 0 | [11] 0 | [12] 0 | [13] 0 | [14] 0 | [15] 0

Cc1ccc(-c2cc(C(F)(F)F)nn2-c2ccc(S(N)(=O)=O)cc2)cc1 [celecoxib]
inactive: [1] 0 | [2] 0 | [3] 0 | [4] 0 | [5] 0 | [6] 0 | [7] 0 | [8] 0 | [9] 0 | [10] 0 | [11] 0 | [12] 0 | [13] 0 | [14] 0 | [15] 0
